Assay outcomes (PubChem BioAssay)
SRC3 inh – inhibitors of human steroid receptor coactivator 3 (SRC3). AID 588352. Q9Y6Q9. 0.17% of 360,000 active. inhibition, % at 3.6 µM. HEK293 GAL4-SRC3 luciferase reporter, luminescence;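 active = inhibition above a per-campaign cutoff, the mean of all compounds plus 3 SD, cut at about 60% in these data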;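 also: 0% = DMSO-treated cells and 100% = gossypol-treated cells at 36 µM; higher means less SRC3-driven luciferase light from the GAL4 reporter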
SRC1 inh – inhibitors of human steroid receptor coactivator 1 (SRC1). Q15788. HEK293 GAL4-SRC1 luciferase reporter, luminescence. inhibition, % at 3.6 µM. 0.12% of 360,000 active;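 active = inhibition above the campaign mean plus 3 SD, with each screening campaign given its own cutoff, cut at about 60% in these data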;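 also: 0% = DMSO treated cells and 100% = gossypol at 36 µM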
NCOA2 inhibitor – human SRC2 (NCOA2) inhibition. HEK293 GAL4-SRC2 luciferase reporter, luminescence. inhibition, % at 9 µM. 0.17% of 370,000 active. Q15596;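 active = inhibition above the mean inhibition of all tested compounds plus 3 SD, set per campaign, cut at about 52% in these data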;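 also: 0% = DMSO treated cells and 100% = cells given Gossypol at 36 µM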
GalR3 antag – blocks the human galanin receptor 3; AID 651719; HEK293 GalR3-CNG cAMP membrane potential fluorescence; galR3 body fused to GalR1 C-terminus; inhibition, % at 3 µM; 0.44% of 360,000 active;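 active = inhibition above the screen-wide average plus 3 SD, cut at about 13% in these data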;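 also: forskolin and galanin both at EC90 stimulate the cells; cAMP rise reported by CNG channel membrane potential dye signal; 0% = forskolin plus galanin with DMSO and 100% = forskolin alone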
LRH-1 inv ag – NR5A2 inverse agonism in reporter assay. O00482. HEK293T StAR-luciferase reporter, LRH-1 transfected, 24 h. inhibition, % at 3.6 µM. 0.13% of 360,000 active;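 active = inhibition above the mean inhibition of all tested compounds plus 3 SD, cut at about 73% in these data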;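 also: 0% = DMSO wells and 100% = reporter-only cells lacking LRH-1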
NR2F2 inh – blocks human COUP-TFII nuclear receptor. P24468. HEK293T NGFI-A luciferase reporter, luminescence. inhibition, % at 8.6 µM. 0.7% of 370,000 active. AID 686940;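 active = inhibition above a per-plate cutoff, mean inhibition of test wells between control levels plus 3 SD, cut at about 38% in these data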;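 also: cells cotransfected with COUP-TFII expression vector driving the NGFI-A reporter; 0% = median of COUP-TF2 test wells and 100% = reporter-only cells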
Gal4-VP16 ctr – counter-screen for COUP-TFII antagonists: inhibitors of VP16; inhibition, % at 8.5 µM; HEK293 Gal4-VP16 luciferase reporter, luminescence; AID 687007; shares compounds with NR2F2 inh; 25% of 2,500 active; in the data active = inhibition above about 13%
NR2F2 inh conf – COUP-TFII (NR2F2) inhibition, confirmation assay; shares compounds with NR2F2 inh; HEK293 NGFI-A luciferase reporter, luminescence; inhibition, % at 8.5 µM; 45% of 2,500 active; AID 687008;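 active = mean inhibition over three repeats above a set limit taken from the earlier primary screen, cut at about 38% in these data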;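 also: 100% = cells given the luciferase reporter alone without the COUP-TF2 vector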
An asterisk follows results filed as active; . = no result given. This is a sample that favours compounds with a hit; in the whole collection about 1.1% have one here.

SMILES	SRC3 inh	SRC1 inh	NCOA2 inhibitor	GalR3 antag	LRH-1 inv ag	NR2F2 inh	Gal4-VP16 ctr	NR2F2 inh conf
O=C(Nc1ccccn1)c1ccc(Cl)c(S(=O)(=O)N2CCc3ccccc32)c1	-29	2	33	-5	-27	45*	-3	22
CCOc1ccc(-c2cc(CCCC(=O)Nc3cc(OC)ccc3OC)no2)cc1	15	4	73*	-8	17	67*	38*	32
CC(=O)Nc1ccc(-c2csc(Nc3cc(C)ccn3)n2)cc1	-21	-18	-22	-5	-40	53*	-79	-28
Cc1ccc(C(=O)O/N=C(\N)c2ccccn2)c(Cl)c1	57	36	77*	-9	50	78*	20*	47*
COC(=O)C1=CN(c2cccc(OCc3ccccc3)c2)C(N)=C(C#N)C1c1cccc(F)c1 (stereo not drawn)	.	.	11	0	28	7	.	.
C[C@@H]1CN(C(=O)OC(C)(C)C)CCN1c1ccc(N2CCN(Cc3ccccc3)[C@@H](C)C2)c(C#N)c1	.	.	-4	-2	.	22	.	.
O=C(OC12CCCN(C1)/C(=C/c1cccnc1)C2)c1ccc(F)cc1 (stereo not drawn)	.	.	7	.	.	41*	1	24
Cc1ccc(NC(=O)Cc2ccc(OC(F)F)cc2)c(S(=O)(=O)N2CCOCC2)c1	.	.	12	.	.	8	.	.
CC(C)OC(=O)CSc1nc(N)c(C#N)c(-c2cccs2)c1C#N	24	12	10	-9	31	45*	5	25
COCCN(C(=O)CCC(=O)Nc1nccs1)C(C(=O)NC(C)(C)C)c1ccc(F)cc1 (stereo not drawn)	1	15	-10	-8	-2	5	.	.
Oc1ccc(Oc2ccc3c(C(F)(F)F)cc(C(F)(F)F)nc3n2)cc1	23	-3	11	-7	18	49*	-12	37*
COC(=O)[C@]12C[C@H](CC(=O)N3CCSCC3)C(=O)N(Cc3ccc4c(c3)OCO4)C1=C[C@H](COCc1ccccc1)O[C@@H]2C	.	.	-1	-2	.	3	.	.
CN(C(=O)c1cccc(NC(=O)Cc2ccc(NC(=O)C3CCCN(C(=O)CCc4ccccc4)C3)cc2)c1)C1CCCCC1 (stereo not drawn)	6	35	23	-9	48	77*	0	62*
CC1=CC(c2ccc(Cl)cc2)n2nc(NC(=O)CCC(=O)O)nc2N1 (stereo not drawn)	12	9	2	-2	-28	23	.	.
Cc1ccc(NC(=O)c2ccccc2)cc1	-87	-99	-59	-2	-178	-33	.	.
CCCCOCCCNc1ncnc2c1[nH]c1ccccc12	29	18	-15	-6	44	66*	14*	63*
CC(Oc1ccc(Cl)cc1Cl)c1nc(-c2ccc(NC(=O)c3ccncc3)cc2)no1 (stereo not drawn)	22	15	-12	-7	31	80*	0	32
CN1C2=N[C@H](c3ccccc3Br)CC(=O)N2/C(=C\c2ccccc2)[C@@H]1c1ccccc1	.	.	.	.	.	-9	.	.
C[C@H]1[C@@H](NCc2cccs2)CC[C@@]23CCCN2C(=O)CCC[C@@H]13	.	.	.	.	.	-5	.	.
O=C(NCc1cccnc1)/C(=C\c1ccc(-c2ccc(Br)cc2)o1)S(=O)(=O)c1ccccc1	84*	49	52	0	61	56*	44*	48*
CCOC(=O)CSc1nnc(CSc2nc(C)cc(C)n2)n1Cc1ccco1	-19	12	-9	-9	23	-7	.	.
C(=NN1CCCCCC1)c1cccc2ccccc12	2	-3	-2	-7	12	-8	.	.
CC1(Cc2ccccc2OC(F)(F)F)C(=O)Nc2ccc(OC(F)(F)F)cc21 (stereo not drawn)	1	16	-10	-7	22	15	.	.
CCC(C)(C)c1ccc(OCCCC[n+]2cccc(C)c2)c(C(C)(C)CC)c1	49	3	-11	1	56	62*	3	38*
[O-][n+]1ccccc1C(O)CSc1ccccc1 (stereo not drawn)	.	.	-18	-6	.	-37	.	.
SMILES	SRC3 inh	SRC1 inh	NCOA2 inhibitor	GalR3 antag	LRH-1 inv ag	NR2F2 inh	Gal4-VP16 ctr	NR2F2 inh conf
CCN(CC)S(=O)(=O)c1cccc(C(=O)Nc2nc3cc4c(cc3s2)OCCO4)c1	23	6	16	-5	5	58*	-9	32
C=C1C(=O)[C@]23C[C@H]1CCC2[C@@]1(C)C(C[C@@H]3O)[C@](C)(C(=O)OC)CC[C@@H]1OC(C)=O (stereo partly drawn)	45	23	59*	10	83*	49*	64*	52*
CNC(=O)c1cc(Oc2ccc(NC(=O)Nc3ccc(Cl)c(C(F)(F)F)c3)cc2)ccn1	40	32	65*	-8	43	72*	15*	48*
CCOc1ccccc1-n1c(SCC(=O)Nc2ccccc2C(=O)O)nc2ccccc2c1=O	37	37	37	-7	53	56*	23*	37
Cc1c(NC(=O)C2CCCN(S(=O)(=O)c3ccccc3[N+](=O)[O-])C2)c(=O)n(-c2ccccc2)n1C (stereo not drawn)	.	.	-1	.	.	-1	.	.
COc1cccc(NC(=O)N(C)C[C@H]2OCc3ccccc3-c3c(n(C)c4ccccc34)C(=O)N([C@H](C)CO)C[C@H]2C)c1	.	.	14	-6	.	-10	.	.
Cc1ccccc1C(=O)N1CCN(c2ccc(NC(=O)CSc3ccc(Cl)cc3)cc2)CC1	33	25	38	-6	7	54*	0	57*
Cn1c(=O)oc2cc(S(=O)(=O)NCc3ccncc3)ccc21	-1	14	24	-3	26	44*	-8	-4
CC(=O)OC12CCCN(C1)/C(=C/c1cccnc1)C2 (stereo not drawn)	.	.	-8	.	.	3	.	.
O=C(C1CC1)N1CCC(c2nc(-c3ccc(S(=O)(=O)NCC4CCCO4)cc3)no2)CC1 (stereo not drawn)	32	-3	30	-6	16	45*	-4	20
CC(C)C(NC(=O)c1c(F)cccc1F)C(=O)N1CCN(c2ccccc2F)CC1 (stereo not drawn)	10	-4	-4	-8	6	18	.	.
CC(C)(C)NC(=O)[C@H](c1cccnc1)N(C(=O)c1ccco1)c1ccc(C(C)(C)C)cc1	.	.	.	.	.	-1	.	.
